# Several values for one entry are separate records, joined by “and”; a condition that tells them apart may be missing. Equal values may be shown once. The panel holds about 79,000 compounds, 15% with a hit somewhere; the sample as a whole holds those more often. Values without a mark were called inactive. Activity calls are given as the source filed them. No stated cut-off is given here; in the data, active means growth inhibition above about 70%; inactive means the rest.
# How the values were obtained:
# [1] = NCI Yeast Anticancer Drug Screen. Data for the rad50 strain (AID 155);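 further: 0% = growth of vehicle-only cultures of the same strain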; settings: S. cerevisiae rad50 strain growth inhibition; at 50.0 µM; stronger effect = higher value
# How it was run: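 Relative growth inhibition (compound vs vehicle) was measured in yeast with a defined repair-gene alteration.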
# [2] = NCI Yeast Anticancer Drug Screen. Data for the mec2-1 strain (AID 157); settings: S. cerevisiae mec2-1 strain, at 50.0 µM, stronger effect = higher value
# How it was run: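 Cells of the genetically defined mec2-1 yeast strain are incubated with test compound. Inhibition of growth is calculated against vehicle-treated controls.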
# [3] = NCI Yeast Anticancer Drug Screen. Data for the sgs1 mgt1 strain (AID 161);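 further: 0% = growth of cultures given vehicle only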; settings: S. cerevisiae sgs1 mgt1 strain, at 50.0 µM, stronger effect = higher value
# How it was run: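 Test agents were incubated with a DNA-repair-mutant yeast strain. Growth was then read and compared against vehicle-treated controls.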
# [4] = NCI Yeast Anticancer Drug Screen. Data for the cln2 rad14 strain (AID 165);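 further: 0% = growth equal to vehicle treated cultures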; settings: S. cerevisiae cln2 rad14 strain, at 50.0 µM, stronger effect = higher value
# How it was run: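 The screen exposed genetically defined yeast (cln2 rad14) to test compounds and scored growth inhibition relative to vehicle-treated controls.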
# [5] = NCI Yeast Anticancer Drug Screen. Data for the bub3 strain (AID 167); settings: S. cerevisiae bub3 mutant strain, at 50.0 µM, stronger effect = higher value
# How it was run: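 Screening used yeast with an engineered genetic alteration affecting cell cycle control. Compound-exposed cultures were compared with vehicle cultures, and reduced growth was taken as inhibition.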
# [6] = NCI Yeast Anticancer Drug Screen. Data for the mlh1 rad18 strain (AID 175); settings: S. cerevisiae mlh1 rad18 strain growth inhibition; at 50.0 µM; stronger effect = higher value
# How it was run: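 Compound-treated yeast growth, normalised to vehicle controls. Strain bears defined DNA repair mutations.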
SMILES,growth inhibition [1],growth inhibition [2],growth inhibition [3],growth inhibition [4],growth inhibition [5],growth inhibition [6]
C1CN1Sc1nc(SN2CC2)nc(SN2CC2)n1,-1.35%,-5.55%,19.7%,-73%,11.8%,27.3%
COC1C(O)C(C)OC(O[C@@H]2C[C@H]3CC[C@@H]4[C@H](CC[C@]5(C)[C@@H](C6=CC(=O)OC6)CC[C@]45O)[C@@]3(C)[C@H](O)C2)C1O (stereo partly drawn),1.4%,-12.5%,-3.55%,-6.35%,1%,3.8%
CS(=O)(=O)CS(=O)(=O)OCCF,5%,-12.4%,-10.6%,-9.55%,-29%,-33.2%
O=C1C[C@@H]2OCC=C3C[N+]4([O-])CC[C@]56c7ccccc7N1[C@H]5[C@H]2[C@H]3C[C@@H]64 (stereo partly drawn),-4.85% and -6.5%,-7.75% and -6.3%,2.05%,0.9%,25.4%,-3.15% and -3.7%
Clc1ccc(C2ON2c2ccccc2)cc1 (stereo not drawn) (tested in a mixture with another compound),3.1%,14.6%,16.2%,4.45%,-8.4%,18.2%
O=NN(CCF)C(=O)NCCO,1.9%,-7.3%,7.75%,12.4%,1.75%,-32.2%
Cc1ccc(NP(=S)(Nc2ccc(C)cc2C)Nc2ccc(C)cc2C)c(C)c1,18.3%,-1.6%,-3.1%,17.9%,2.7%,9.55%
CCCCOC1OCN(C2CCCCC2)CC1(C)C (stereo not drawn),13.5%,28.1%,27.5%,13.7%,36.8%,41.8%
CCCCOP(=O)(CCCC)OCCCC.CCCCOP(=O)(CCCC)OCCCC.CCCCOP(=O)(CCCC)OCCCC.CCCCOP(=O)(CCCC)OCCCC.O.O.[Co+2].[O-][Cl+3]([O-])([O-])O,25.4%,5.55%,7.35%,17.6%,19.8%,5.8%
COc1cc2c(cc1OC)[N+]1(C)CCC3OCCC4C[N+]5(C)CCC26C5CC4C3C61 (stereo not drawn),6.15%,3.45%,2.75%,-6%,-6.6%,-13.3%
CC(=O)O.CC(=O)O.CC(=O)O.CC(=O)O.[Cu].[Cu],36.9%,20.2%,56.5%,-53.6%,26.9%,40.8%
CC(=O)N[C@@H](C[S-])C(=O)O.O=[N+]([O-])O.[Ag+],-1.95%,0.95%,53.8%,25.1%,19.9%,21.1%
CCSCCC(N)C(=O)O (stereo not drawn),0.15% and -21.3%,-13.9% and -15%,-37.8% and -2%,-70.4% and -32.9%,-19.9% and 6.05%,-13.2% and -28.6%
CS/C([S-])=N/N=C(C)C.CS/C([S-])=N/N=C(C)C.[Pt+2],9.1%,1.45%,0.7%,-41.3%,-0.8%,-9.9%
Cc1cc(N(C)CCCl)ccc1N=Nc1ccccc1C(=O)O,36.5%,10.8%,36.8%,6%,23.4%,18.8%
CN(C)CCNC(=O)c1cccc(COC(=O)Nc2ccc(N(CCCl)CCCl)cc2)c1[N+](=O)[O-],-3.55%,-15.8%,1.2%,-49.8%,-3.65%,-11.9%
N#CC(C#N)=Cc1cccc(C#N)c1,-0.75%,21.4%,-2.85%,19.1%,-4.75%,3.45%

SMILES,growth inhibition [1],growth inhibition [2],growth inhibition [3],growth inhibition [4],growth inhibition [5],growth inhibition [6]
C/C=C1/CN2CCC34c5ccccc5N(C)C23C2CC1C4(C(=O)OC)C(O)O2 (stereo not drawn),-31%,-31.8%,-24.7%,-4.2%,-8.4%,-58.9%
NCCN.NCCN.[Cl-].[O]=[Os+2]=[O],0.8% and 3.45%,-22% and 1%,-6.15% and -20.8%,-20.3% and 23.3%,-40.6% and 0.3%,-6.3% and -13.2%
Cc1ccc2nc(NC(=O)C(=O)C3C(=O)NC(=S)NC3=O)sc2c1,-2.75%,-19.1%,2.85%,2.4%,-8.95%,-40%
CC1NC1c1ccccc1 (stereo not drawn),-13.6%,-29.3%,-6.85%,-20.4%,-11.8%,-19.4%
[N-]=[N+]=Nc1nc2ccccc2c(N=[N+]=[N-])c1Cl,6.85%,-6.7%,5.6%,31.9%,5.45%,9.45%
Nc1n[nH][nH]c1=O,-29.5%,-26.1%,-13.9%,-20.4%,-0.7%,-12.1%
CC1(C)N=C(N)N=C(N)N1c1ccc(CCc2ccc(S(=O)(=O)F)c(Cl)c2)c(Cl)c1,99.2% (active),99.7% (active),99.8% (active),98.7% (active),99.2% (active),99.7% (active)
O=C(Nc1ccc([As](=O)(O)O)cc1)Nc1cccc(Cl)c1Cl,37.9%,36.3%,-8%,0.3%,44.1%,34.9%
COc1cccc(C(O)CN(C)C)c1OC (stereo not drawn),7.05%,-6.65%,11.2%,30.2%,-9.85%,9.95%
CN1CCc2c([nH]c3ccccc23)C1,18.4%,-7.3%,20.6%,17.2%,1.2%,-45.1%
CC(C)CC(=O)[O-].CC(C)CC(=O)[O-].N.N.N.N.[Co+3].[O-][Cl+3]([O-])([O-])O.[O-][Cl+3]([O-])([O-])[O-],-23.6%,-6.2%,-42.2%,-20.9%,-16.2%,-14.8%
CC1(C(=O)O)C2[Se]c3[se]ccc3C2C1(C)C(=O)O (stereo not drawn),-3.45%,-12.7%,-3.5%,-12.2%,1.8%,-4.55%
COc1cc2c(cc1O)C(=O)O[C@@H]1CC=C3CCN(C)[C@H]3[C@H]21,3.4%,11.3%,-7.3%,7.1%,-37.4%,19.8%
C[n+]1c[se]cn1,-2.9%,9.25%,-8.2%,1.2%,-14.1%,0.55%
CCOP1(=S)NNP(=S)(OCC)NN1 (stereo not drawn),-2.75%,-11.5%,-3.75%,18.4%,10.2%,8.85%
COc1ccc(Cc2nccc3cc(OC)c(OC)cc23)cc1OC,-4.15% and -16.3%,-19.4% and -28%,-6.9% and 11.4%,-2.9% and -11.6%,-11.7% and -7.9%,-21.1% and -29.4%

# — PubChem BioAssay (NCI)
